Consider seven molecules from PubChem BioAssay.

Experiment [1] can be described thus: growth inhibition of DIPG glioma cells, dose response, cell-based, SU-DIPG-XVII, MIPE5.0, CellTiter-Glo, qHTS (AID 1347060; cut-off not given, nearly all actives have AC50 up to about 26 µM;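 on AC50: cells exposed to compound for 48 hours before viability readout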). The note with it: SU-DIPG-XVII viability, CellTiter-Glo ATP luminescence. Background: Cellular ATP, detected with luciferase, serves as a proxy for viable cell number.
The nature of experiment [2]: growth inhibition of DIPG glioma cells, dose response, cell-based, SU-DIPG-XIII, MIPE4.0, CellTiter-Glo, qHTS (AID 1347061; cut-off not given, nearly all actives have AC50 up to about 37 µM;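 further: cells exposed to compound for 48 hours before readout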). To be noted: SU-DIPG-XIII viability, CellTiter-Glo ATP luminescence.
Experiment [3] can be described thus: growth inhibition of DIPG glioma cells, dose response, cell-based, JHH-DIPG-1, MIPE4.0, CellTiter-Glo, qHTS (AID 1347062; cut-off not given, nearly all actives have AC50 up to about 27 µM;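 on AC50: cells exposed to compound for two days before readout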). To be noted: JHH-DIPG-1 viability, CellTiter-Glo ATP luminescence.
A short description of experiment [4]: growth inhibition of DIPG glioma cells, dose response, cell-based, SU-DIPG-IV, MIPE4.0, CellTiter-Glo, qHTS (AID 1347063; cut-off not given, nearly all actives have AC50 up to about 30 µM;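 further: compound exposure lasted 48 hours before the viability readout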). The note with it: SU-DIPG-IV viability, CellTiter-Glo ATP luminescence.
A short description of experiment [5]: viability loss in pontine glioma line – cell-based, SU-DIPG-XXV, MIPE5.0, CellTiter-Glo, qHTS, dose response (AID 1347065; cut-off not given, nearly all actives have AC50 up to about 26 µM;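 further: cells exposed to compound for 48 hours before ATP readout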). The note with it: CellTiter-Glo ATP luminescence.
A short description of experiment [6]: JHH-DIPG-1 glioma cell viability, MIPE5.0 library, CellTiter-Glo luminescence, qHTS (AID 1347067; cut-off not given, nearly all actives have AC50 up to about 26 µM;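 further: cells exposed to compound for 48 hours before readout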). To be noted: JHH-DIPG-1 glioma viability, CellTiter-Glo ATP luminescence.
Experiment [7] in a line: SU-DIPG-XXV glioma cell viability, MIPE5.0 library, qHTS (AID 1347068; cut-off not given, nearly all actives have IC50 up to about 30 µM;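 on IC50: cells exposed to compound for 48 hours before viability readout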). (In general: Quantitative high-throughput screening tests each substance at several concentrations.)
The nature of experiment [8]: SU-DIPG-VI glioma cell viability, MIPE4.0 library, CellTiter-Glo luminescence, qHTS (AID 1347066; cut-off not given, nearly all actives have AC50 up to about 30 µM;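 further: cells exposed to compound for 48 hours before readout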). The note with it: CellTiter-Glo ATP luminescence.
The nature of experiment [9]: modifiers of HSF1 nuclear foci, imaging, Selleck Cancer Library (AID 1347162; in the data active means plate-normalised HSF1 focus index below about 0.46). The note with it: human cells, at 10 µM; SSMD: measured here: HSF1 foci SSMD mean; cell count: measured here: cell number; plate-normalised HSF1 focus index: stronger effect = lower value.
Experiment [10] in a line: ovarian cancer cell viability with rucaparib, profiling panel, oncology-focused library, rucaparib conditional (AID 1508598). The note with it: patient-derived ovarian cancer cells, CellTiter-Glo viability, 144 h, stronger effect = lower value.

Results filed as inconclusive are left out. Active and inactive are the calls of the source.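 How the source made its calls, unless noted: active means normalized viability below 100% at a tested concentration; inactive means the rest.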

As for `COC1CCC(N(C(=O)C2CCC(C)CC2)c2cc(C3=CCCCC3)sc2C(=O)O)CC1` (stereo not drawn), the outcome in [1], in experiment [2], in experiment [3], in experiment [4], in experiment [5] and in experiment [6] was inactive. In [7], the call was inactive.
By AC50 is commonly meant the concentration at which the activity in the assay is half-maximal. On to `COc1ccc(C2CC(c3ccccc3)=NN2c2ccc(S(N)(=O)=O)cc2)cc1` (stereo not drawn), for which the outcome in [1], in experiment [2], in experiment [5], in [8] and in experiment [6] was inactive. The AC50 in [3] is 4690 nM (active); in experiment [4], 16600 nM (active). The molecule also gave an SSMD in experiment [9] of 2.07. Further, the cell count in experiment [9] is 7280. Also, in experiment [9], the plate-normalised HSF1 focus index is 1.13 (inactive).
For `CC[C@H](/C=C/[C@@H](C)[C@H]1CC[C@H]2[C@@H]3CC=C4C[C@@H](O)CC[C@]4(C)[C@H]3CC[C@]12C)C(C)C`, the molecule was classed as inactive in experiment [1], in experiment [2], in [3], in experiment [4], in experiment [5] and in experiment [8]. Further, the result in [6] and in experiment [7] was inactive.
The term IC50 denotes the point on the concentration scale where inhibition reaches its midpoint. Consider `Cc1nc2cnc3ccc(C#Cc4cccnc4)cc3c2n1-c1ccc(C(C)(C)C#N)cc1`, for which the half-maximal activity concentration (AC50) in [1] was 468 nM (active); in experiment [2], 590 nM (active); in experiment [3] it was 166 nM (active); in experiment [4], 29.6 nM (active); in experiment [5] it was 209 nM (active); in experiment [8], 1180 nM (active). Also, the half-maximal activity concentration (AC50) in experiment [6] was 1660 nM (active). Further, in experiment [7], the IC50 was 2630 nM (active).
As usually defined, the viability is a read-out of living cells in per cent, often relative to untreated cells. On to `CCN1CCN(Cc2ccc(-c3cc4c(N[C@H](C)c5ccccc5)ncnc4[nH]3)cc2)CC1`, for which the AC50 in experiment [1] was 14800 nM (active); in [2], 5260 nM (active); in experiment [3], 13200 nM (active); in [4], 46.9 nM (active); in [5], 18600 nM (active); in experiment [8] it was 23500 nM (active). For the same molecule, the SSMD in experiment [9] is 1.68. The same molecule registered a cell count in [9] of 7280. For the same molecule, in experiment [9], the plate-normalised HSF1 focus index was 1.06 (inactive). Also, the viability in experiment [10] (at 0.000305 µM, OCI-C5x cells, with rucaparib 10 µM, 100% = cells with rucaparib alone) was 113% (inactive); in experiment [10] (at 0.000305 µM, OCI-C5x cells, without rucaparib) it was 121% (inactive); in [10] (at 0.000305 µM, OCI-P5x cells, with rucaparib 20 µM, 100% = cells with rucaparib alone), 97.2% (active); in [10] (at 0.000305 µM, OCI-P5x cells, without rucaparib) it was 117% (inactive); in [10] (at 0.00122 µM, OCI-C5x cells, with rucaparib 10 µM, 100% = cells with rucaparib alone), 110% (inactive); in experiment [10] (at 0.00122 µM, OCI-C5x cells, without rucaparib), 123% (inactive). Also, the viability in experiment [10] (at 0.00122 µM, OCI-P5x cells, with rucaparib 20 µM, 100% = cells with rucaparib alone) is 100% (active); in experiment [10] (at 0.00122 µM, OCI-P5x cells, without rucaparib) it was 120% (inactive); in experiment [10] (at 0.00488 µM, OCI-C5x cells, with rucaparib 10 µM, 100% = cells with rucaparib alone), 110% (inactive); in experiment [10] (at 0.00488 µM, OCI-C5x cells, without rucaparib), 127% (inactive); in experiment [10] (at 0.00488 µM, OCI-P5x cells, with rucaparib 20 µM, 100% = cells with rucaparib alone) it was 108% (inactive); in experiment [10] (at 0.00488 µM, OCI-P5x cells, without rucaparib) it was 118% (inactive). Besides, the viability in experiment [10] (at 0.0195 µM, OCI-C5x cells, with rucaparib 10 µM, 100% = cells with rucaparib alone) was 109% (inactive); in experiment [10] (at 0.0195 µM, OCI-C5x cells, without rucaparib), 124% (inactive); in experiment [10] (at 0.0195 µM, OCI-P5x cells, with rucaparib 20 µM, 100% = cells with rucaparib alone) it was 98% (active); in [10] (at 0.0195 µM, OCI-P5x cells, without rucaparib) it was 115% (inactive); in experiment [10] (at 0.0781 µM, OCI-C5x cells, with rucaparib 10 µM, 100% = cells with rucaparib alone) it was 106% (inactive); in [10] (at 0.0781 µM, OCI-C5x cells, without rucaparib), 129% (inactive). Besides, the viability in [10] (at 0.0781 µM, OCI-P5x cells, with rucaparib 20 µM, 100% = cells with rucaparib alone) is 102% (inactive); in [10] (at 0.0781 µM, OCI-P5x cells, without rucaparib), 123% (inactive); in experiment [10] (at 0.313 µM, OCI-C5x cells, with rucaparib 10 µM, 100% = cells with rucaparib alone), 119% (inactive); in experiment [10] (at 0.313 µM, OCI-C5x cells, without rucaparib) it was 146% (inactive); in experiment [10] (at 0.313 µM, OCI-P5x cells, with rucaparib 20 µM, 100% = cells with rucaparib alone), 98.7% (active); in experiment [10] (at 0.313 µM, OCI-P5x cells, without rucaparib), 112% (inactive). Further, the viability in [10] (at 1.25 µM, OCI-C5x cells, with rucaparib 10 µM, 100% = cells with rucaparib alone) was 96.1% (active); in [10] (at 1.25 µM, OCI-C5x cells, without rucaparib) it was 114% (inactive); in [10] (at 1.25 µM, OCI-P5x cells, with rucaparib 20 µM, 100% = cells with rucaparib alone) it was 90.3% (active); in experiment [10] (at 1.25 µM, OCI-P5x cells, without rucaparib), 118% (inactive); in experiment [10] (at 5 µM, OCI-C5x cells, with rucaparib 10 µM, 100% = cells with rucaparib alone), 70.8% (active); in experiment [10] (at 5 µM, OCI-C5x cells, without rucaparib), 117% (inactive). The viability in [10] (at 5 µM, OCI-P5x cells, with rucaparib 20 µM, 100% = cells with rucaparib alone) is 64.4% (active); in experiment [10] (at 5 µM, OCI-P5x cells, without rucaparib), 105% (inactive).
As for `COc1ccc(OC)c(-c2nnc3ccc(-c4ccc(OC)c(O[C@@H]5CCOC5)c4)nn23)c1`, the AC50 in experiment [1] was 2950 nM (active); in [2], 26400 nM (active); in experiment [3], 7430 nM (active); in experiment [4] it was 14800 nM (active); in experiment [5], 2630 nM (active); in [8], 11800 nM (active).
For the molecule `CCC[C@@H](C=O)NC(=O)[C@H](CC(C)C)NC(=O)[C@H](CC(C)C)NC(=O)OCc1ccccc1`, the AC50 was 332 nM (active) in [1]; 935 nM (active) in [2]; 372 nM (active) in experiment [3]; 148 nM (active) in experiment [4]; 186 nM (active) in [5]; 526 nM (active) in experiment [8]. In experiment [6], the concentration at half-maximal activity (AC50) is 525 nM (active). Moreover, the half-inhibitory concentration (IC50) in experiment [7] was 590 nM (active).
